# In the library only some 0.18% were active in any assay of this set; here they are far more common.
# Bim-Bcl-XL: human Bim-Bcl-XL interaction inhibition; Q07817; Bim peptide-Bcl-XL binding, bead flow cytometry, fluorescence; inhibition, % at 10 µM; 190,000 tested, 0.04% active; AID 1007
# Bcl-W Bim block: inhibitors of Bim-Bcl-W interaction, human; Q92843; bead-based flow cytometry, Bim peptide-Bcl-W binding; inhibition, % at 10 µM; 190,000 tested, 0.02% active;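 further: higher means less fluorescent Bim peptide bound to Bcl-W beads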
# Target sequence (Q92843 whole entry, looked up): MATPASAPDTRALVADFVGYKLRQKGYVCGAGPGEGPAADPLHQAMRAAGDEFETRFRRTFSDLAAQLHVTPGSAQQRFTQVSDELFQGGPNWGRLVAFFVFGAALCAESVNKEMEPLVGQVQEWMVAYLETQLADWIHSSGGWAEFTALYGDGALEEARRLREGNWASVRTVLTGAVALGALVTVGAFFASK
# Bim-Bfl-1: human Bim-Bfl-1 interaction inhibition; Q16548; Bead-based flow cytometry, Bim-Bfl-1 binding inhibition; inhibition, % at 10 µM; 190,000 tested, 0.12% active; AID 1008
# Bcl-2 Bim block: disrupts Bim peptide binding to human Bcl-2 | P10415 | AID 950 | 190,000 tested, 0.06% active | Bead-based flow cytometry, Bim peptide-Bcl-2 binding | inhibition, % at 10 µM; in the data active means inhibition above about 40%
# Bcl-B Bim block: human Bim-Bcl-B interaction inhibition. 190,000 tested, 0.073% active. Q9HD36. inhibition, % at 10 µM. bead-based flow cytometry, Bim peptide-Bcl-B binding. AID 951
# Target sequence (Q9HD36 whole entry, looked up): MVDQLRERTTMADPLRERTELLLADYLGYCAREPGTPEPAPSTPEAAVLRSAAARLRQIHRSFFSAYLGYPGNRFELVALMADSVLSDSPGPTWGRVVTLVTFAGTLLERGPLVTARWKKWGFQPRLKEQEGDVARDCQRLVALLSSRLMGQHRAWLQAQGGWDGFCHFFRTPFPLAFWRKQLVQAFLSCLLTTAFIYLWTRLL
# A number is an active result; . = inactive. Unless noted, no stated cut-off is given here; in the data, active means inhibition above about 40%.
SMILES,Bim-Bcl-XL,Bcl-W Bim block,Bim-Bfl-1,Bcl-2 Bim block,Bcl-B Bim block
CC(C)=C(NC(=O)c1ccccc1)C(=O)NCc1ccccc1,.,.,.,.,.
O=C(NC1CCCCC1)N1CCN(C(c2ccccc2)c2ccccc2)CC1,.,.,.,.,.
Cc1cc(C)c(S(=O)(=O)NCC23C=CC(O2)C2C(=O)N(c4ccccc4)C(=O)C23)c(C)c1 (configuration not stated),.,.,.,.,.
COc1ccc(Nc2nc(N3CCCC3)c3ccccc3n2)cc1,.,.,.,.,.
CCOc1ccc(CNc2ccc(CNc3ncn[nH]3)cc2)cc1,.,.,.,.,.
CC(C(=O)O)c1ccc(N2Cc3ccccc3C2=O)cc1 (configuration not stated),.,.,.,.,.
CC(=O)c1ccc2c(c1)C1C=CCC1C(c1ccncc1)N2 (configuration not stated),.,.,.,.,.
O=C(c1cc2ccccc2oc1=O)N(c1ccccc1)C1C=CS(=O)(=O)C1 (configuration not stated),.,.,41,.,.
CC1=CN2C(=NC(=O)CC2(C)C(=O)N(CC(=O)NC2CCCC2)c2ccccc2C)C=C1 (configuration not stated),.,.,.,.,.
O=C(O)CC1S/C(=N/N=C/C=C/c2ccccc2[N+](=O)[O-])NC1=O (configuration not stated),50,.,46,.,.
COc1ccc(Cl)cc1-n1c(C)cc(C(=O)O)c1C,.,.,.,.,.
COc1cc(C=Nc2cccc(C)c2)c(O)c([N+](=O)[O-])c1,.,.,42,44,58
CCC(=O)OCCNc1cc(Sc2nc3ccccc3s2)c2nonc2c1[N+](=O)[O-],.,.,54,.,.
CSc1nnc(C)c(=O)n1COC(=O)COc1ccc(Cl)cc1Cl,.,.,.,.,.
N#Cc1c(-c2ccncc2)c2c([nH]c1=S)CCCC2,.,.,.,.,.
O=C(CCl)Nc1cccc2ncccc12,.,.,.,.,57
CCOc1cc(CNc2ccc(N3CCCC3)cc2)cc(Cl)c1OC,.,.,.,.,.
CCC(=O)OCCNc1cc(Sc2nc3ccccc3[nH]2)c2nonc2c1[N+](=O)[O-],.,.,.,.,.
COC(=O)c1cc2c(-c3ccccc3)cc3ccccn3c-2c1C(=O)OC,.,.,.,.,.
O=C(c1ccccc1NS(=O)(=O)c1ccc(Br)s1)N1CCCC1,.,.,49,.,.
Cc1c(C(=O)NC(=S)Nc2ccc(N3CCOCC3)cc2)cccc1[N+](=O)[O-],.,.,.,.,.
COc1ccc(OC)c(NC(=O)CCCN2C(=S)NC(C)(C)CC2C)c1 (configuration not stated),49,42,50,43,54
COc1ccc(CCNC(=O)c2ccc3nc(-c4ccco4)c(-c4ccco4)nc3c2)cc1OC,.,.,42,.,.
COc1ccc(C2=NN(c3ccccc3)C(c3cn(CCC(=O)O)nc3-c3ccccc3)C2)cc1 (configuration not stated),.,.,.,.,.
Cc1c(N2C(=O)c3ccc(Br)cc3C2=O)c(=O)n(-c2ccccc2)n1C,.,.,.,.,.
SMILES,Bim-Bcl-XL,Bcl-W Bim block,Bim-Bfl-1,Bcl-2 Bim block,Bcl-B Bim block
Cc1ccc(NC(=O)c2cccc(OCc3c(C)noc3C)c2)cc1,.,.,.,.,.
CCCCC(C(=O)OCC)C(N)Cc1ccc(F)cc1 (configuration not stated),83,.,.,58,76
OC1CC(c2ccco2)NC2(CCCCC2)C1 (configuration not stated),.,.,.,.,.
O=C(CNC(=O)c1ccc(S(=O)(=O)N2CCCC2)cc1)N/N=C/c1ccc(Cl)cc1Cl,.,.,.,.,50
O=C1N=C(N2CCOCC2)S/C1=C/c1ccc(-c2ccc(F)cc2)o1,.,.,.,.,.
Cc1ccc(C)n1-c1ccc(N2CCOCC2)cc1,.,.,.,.,40
CCN1/C(=C/c2ccc3cc(C)ccc3[n+]2C)Sc2ccc3sccc3c21,.,.,46,54,.
CCc1cccc(CC)c1NC(=S)N1CCn2cccc2C1c1cccnc1 (configuration not stated),.,.,.,.,49
O=C(Nc1cccc(Cl)c1)Nc1ccc(Cl)cn1,.,.,51,77,72
CN1CCCC1CCNC1C2CC3CC(C2)CC1C3 (configuration not stated),.,.,.,.,.
Cc1noc(C)c1COc1ccc(C(=O)Nc2cccnc2)cc1,.,.,.,.,43
CC(C)CC(=O)OCc1cn(-c2ccccc2)nn1,.,.,58,83,80
CN(C)c1ccc(/C=N/NC(=O)CN(c2cccc(Cl)c2)S(C)(=O)=O)cc1Br,.,.,.,.,.
CN(Cc1cccs1)C(=O)CCc1c[nH]c2ccccc12,.,.,.,48,50
COc1ccc(-c2onc(C)c2-c2ccccc2)c(O)c1,.,.,.,.,.
O=C(COc1ccc(F)cc1Br)NCc1ccccn1,.,.,.,.,.
CCOc1ccc(/C=C/C(=O)c2cc(Br)ccc(=O)c2O)cc1,.,.,42,.,.
COc1ccc(CCNC(=O)c2cc(-c3ccncc3)nc3c(Cl)cccc23)cc1OC,.,.,.,.,.
CN1/C(=C\C(=O)Nc2ccc(Cl)cc2)C(C)(C)c2ccccc21,40,.,.,.,.
CC(CCc1ccccc1)NC(=O)C1CCN(S(=O)(=O)N2CCCCC2)CC1 (configuration not stated),41,.,.,.,.
CCSc1nnc(NC(=O)CCCOc2ccc(C)cc2)s1,.,.,.,.,.
CC(C)CN1C(=O)/C(=C/c2cccs2)NC1=S,.,.,.,.,.
O=C(Cc1ccccc1)N/N=C/c1cccn1-c1ccc([N+](=O)[O-])cc1,.,.,.,.,50
Cc1ccc2cc(C)c(Sc3nnnn3-c3ccccc3)nc2c1,42,.,40,.,.
O=C(COc1ccccc1Br)NCc1ccccn1,.,.,44,71,75
SMILES,Bim-Bcl-XL,Bcl-W Bim block,Bim-Bfl-1,Bcl-2 Bim block,Bcl-B Bim block
Cc1ccc(SCc2c(-c3ccccc3)nn(C)c2Cl)cc1,.,.,.,.,.
Cc1nc2c(N=Nc3ccccc3F)c(N)nn2c(N)c1C#N,.,.,.,.,.
O=C(Cc1ccc(Cl)cc1)Nc1ccc(N2CCCC2)cc1,.,.,.,.,.
COC(=O)c1ccc(/C=N/NC(=O)CC(=O)NCc2cccnc2)cc1,.,.,.,54,51
O=C1C(=O)c2ccc(-c3ccccc3)cc2-c2ccccc21,.,.,41,.,.
CCn1c(SCC(=O)NCc2ccccc2)nnc1-c1c[nH]c2ccccc12,.,.,.,.,.
O=c1nc2c(O)cccn2c2c1c(=O)[nH]c1ccccc12,47,.,.,.,.
O=C(NC1=NCCS1)NC12CC3CC(CC(C3)C1)C2,.,.,60,84,84
COC(=O)C1=C(C(=O)OC)C(c2ccccc2O)c2sc(=O)[nH]c2S1 (configuration not stated),.,.,.,.,.
Cc1ccc(-n2c(C)cc(-c3csc(N)n3)c2C)cc1,.,.,.,.,.
CC(C)n1nnnc1SCC(=O)N1CCN(C(=O)c2ccco2)CC1,50,.,.,.,93

# Source: PubChem BioAssay (NMMLSC)
